According to PubChem BioAssay:

Columns and labels:
[1] = target: Tumor necrosis factor receptor superfamily member 10B (Homo sapiens) (UniProt O14763); experiment: caspase-8 TRAIL sensitization, hit retest, confirmation, cell-based, NB7+caspase-8, with/without TRAIL, luminescence panel (AID 651596); conditions: NB7 neuroblastoma + caspase-8, TRAIL sensitization, luminescence viability, with TRAIL, mean of runs, at 10 µM, stronger effect = higher value
[2] = as above; conditions: NB7 neuroblastoma + caspase-8, without TRAIL, luminescence viability, without TRAIL, mean of runs, at 10 µM

Tumor necrosis factor receptor superfamily member 10B (Homo sapiens), sequence (O14763 whole entry, looked up): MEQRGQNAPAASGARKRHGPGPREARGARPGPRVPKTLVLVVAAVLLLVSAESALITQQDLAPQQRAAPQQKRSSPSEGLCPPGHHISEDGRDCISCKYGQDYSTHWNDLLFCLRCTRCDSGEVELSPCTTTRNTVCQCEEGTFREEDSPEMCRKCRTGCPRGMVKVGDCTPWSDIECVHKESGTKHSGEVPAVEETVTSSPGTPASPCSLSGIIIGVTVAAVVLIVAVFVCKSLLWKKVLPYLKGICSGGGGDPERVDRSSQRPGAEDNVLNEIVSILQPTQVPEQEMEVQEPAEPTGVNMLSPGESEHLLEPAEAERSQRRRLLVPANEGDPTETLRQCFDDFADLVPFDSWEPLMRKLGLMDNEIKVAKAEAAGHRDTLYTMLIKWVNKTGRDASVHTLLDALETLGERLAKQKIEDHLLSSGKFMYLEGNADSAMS

SMILES | activity [1] [%] | activity [2] [%]
COC(=O)c1ccc(CCc2cc(O)c(Br)cc2O)cc1 | 15 | 19.7
COc1ccc(C(=O)Nc2nnc(SCC(=O)NCc3ccco3)s2)c(OC)c1 | 65.7 | 61.2
Cc1ccc(-n2c(-c3ccc(Br)cc3)c[n+]3c2CCc2ccc4cccnc4c2-3)cc1 | 70.2 | 63
CCOC(=O)Cc1csc(NC(=S)NC(=O)c2ccc(C)cc2)n1 | 84.9 | 84.6
COC(=O)c1ccc2nc(-c3cccc(N)c3)cn2c1 | 74.5 | 67.8
C=CCN(CC=C)c1cnn(-c2nc3ccccc3[nH]2)c(=O)c1Cl | 69.6 | 59.7
O=C1[C@H]2[C@@H](/C=C/c3ccccc3)N3C(=O)CN(CC4CC4)C(=O)[C@@]3(Cc3ccccc3)[C@H]2C(=O)N1c1ccccc1 | 73.9 | 97.8
CCOc1ccccc1NC(=O)c1nc(S(=O)(=O)Cc2cccc(C)c2)ncc1Cl | 84.6 | 97.2
CCc1ccc(C2=NNC(=Nc3cccc(S(=O)(=O)N(C)C)c3)SC2)cc1 | 76.8 | 75
Cc1csc(C(C#N)C(=O)c2cc3ccccc3o2)n1 (stereo unspecified) | 57.3 | 61.2
CCCCCCCCCCn1ccc(=N)cc1 | 84 | 68.3
COc1ccc(Cn2c(SCc3ccc(C)cc3)nc3cc(OC)c(OC)cc3c2=N)cc1Cl | 99 | 99.3
CC(=O)Nc1ccc(C=NNc2nnc(NN=Cc3ccc(NC(C)=O)cc3)c3ccccc23)cc1 | 68.6 | 67.4
Cc1ccc(-c2cnn(-c3ccccc3)c2N)cc1 | 78.6 | 77
CCCC(=O)N1CCN(c2ccc(NC(=O)c3cc4ccccc4o3)cc2Cl)CC1 | 83 | 58.6
C[C@@H](CO)NC(=O)c1ccc2c3n(nc2c1)-c1ccccc1CO3 | 91.5 | 91.8
CCOc1cc(CNCCc2ccc(S(N)(=O)=O)cc2)ccc1OCc1ccc(Cl)cc1 | 65.4 | 84.1
N/C(=N\OC(=O)COc1ccc(Br)cc1Cl)c1ccccn1 | 38.2 | 47.5
Cc1ccc(C2=NN(C(=O)CCl)C(c3cccs3)C2)o1 (stereo unspecified) | 99.6 | 99.1
O=C(Nc1nc2cc3c(cc2s1)OCCO3)c1ccc([N+](=O)[O-])o1 | 63.8 | 84.1
Brc1ccc(-c2cn3ccccc3n2)s1 | 52.6 | 38.7
S=c1nc[nH]c2nc[nH]c12 | 64.5 | 69
CC(C)COCc1ccc(O)c2ncccc12 | 38.6 | 32.1
O=C(NO)c1cc(OCC(F)(F)F)ccc1OCC(F)(F)F | 51.1 | 71.4

SMILES | activity [1] [%] | activity [2] [%]
Cc1ccc(C2CC(c3cccs3)=NN2C(=O)CCl)cc1 (stereo unspecified) | 98.8 | 98
CCOc1cc(/C=C\[N+](=O)[O-])ccc1OCC(=O)Nc1ccccc1C | 88.8 | 91.9
Fc1cccc2sc(Nc3nc4cc5c(cc4s3)OCCO5)nc12 | 40.2 | 28.4
CCOC(=O)CSc1nc2cc(C)ccc2cc1C#N | 39.8 | 38.4
Nc1ncnc2c(C3OC(CO)C(O)C3O)c[nH]c12 (stereo unspecified) | 95.2 | 98.7
Cc1ccc(CN2[C@@H](Cc3ccccc3)C(=O)CS2(=O)=O)cc1 | 81 | 60.2
Cc1ccc(/C=N/Nc2nnc(Cl)c3ccccc23)cc1 | 82.6 | 73.8
Fc1ccc(-n2nnc(-c3cnc4ccccc4c3)n2)cc1 | 70.8 | 63.9
CSc1ccc(NC(=O)Nc2cc(C)ccn2)cc1 | 52.8 | 35.7
COc1cccc(/C=C/C(=O)NNC(=O)c2ccco2)c1OC | 66.7 | 62.8
CCOC(=O)c1cc([N+](=O)[O-])cc([N+](=O)[O-])c1Sc1ncnc2nc[nH]c12 | 51.5 | 71.2
Cc1ccc2nc(NC(=O)c3cccs3)sc2c1 | 72.1 | 71.2
CCc1cc2c(=O)[nH]c(-c3ccccn3)nc2s1 | 35.9 | 41
Cc1oc(-c2nc3ccccc3n2C)cc1C(=O)c1ccccc1 | 81.4 | 81
CC1CCc2cc(F)ccc2N1C(=O)CCl (stereo unspecified) | 99.3 | 98.8
COc1ccc(C(=O)Nn2c(SCC(=O)N3CCC(C)CC3)nc3ccccc3c2=O)cc1 | 68.2 | 67.2
Cn1c2ccccc2c(=O)c2ccc(C#CC3(O)CCCCC3)cc21 | 91.3 | 83.4
Cc1c(C(=O)Nc2cccc([N+](=O)[O-])c2)csc1-c1ccccc1 | 56.5 | 48.1
CC[C@@H](C)[C@H](CNC)NC[C@@H](Cc1cccc2ccccc12)NCCc1cccc(C(F)(F)F)c1 | 86.9 | 97.8
O=C(Nc1nc2ccccc2[nH]1)c1ccc(F)cc1 | 90.8 | 91
c1ccc(-c2cnc(-c3ccccc3)nn2)cc1 | 64.9 | 68.4
COc1ccc(/C=N/OC(=O)Nc2ccccc2OC)cc1 | 56.9 | 63.3
C=C1CCc2c([nH]c3ccc(OCC(C)C)cc23)C1=O | 91.8 | 99.2
O=C(Nc1ccccc1)c1cc(C2CCCN(C(=O)C3CC3)C2)on1 (stereo unspecified) | 48.6 | 32.4
